# COUP-TFII inh = NR2F2 (human) inhibition, primary screen; 370,000 compounds, 0.7% hits; HEK293T NGFI-A luciferase reporter, luminescence; P24468; AID 686940; inhibition, % at 8.6 µM;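 active = inhibition above a per-plate cutoff, mean inhibition of test wells between control levels plus 3 SD, cut at about 38% in these data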;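 also: cells cotransfected with COUP-TFII expression vector driving the NGFI-A reporter; 0% = median of COUP-TF2 test wells and 100% = reporter-only cells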
# Cardio protect = protects H9c2 cardiomyocytes from peroxide injury; H2O2 injury protection, ATPLite, 2 h; protection from H2O2 cell death, % at 20 µM; 360,000 compounds, 0.63% hits;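 active = compounds giving at least 50% protection of heart cells from peroxide-induced death in the single-dose screen, raw or plate-pattern-corrected value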;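 also: 0% = DMSO wells with peroxide and 100% = DMSO wells without peroxide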
# FXN GAA850 act = frataxin GAA850 promoter activation; HEK293 lucGAA850 FXN promoter luciferase reporter, 24 h; percent of 10 µM SAHA response; activation, % at 6 µM; 360,000 compounds, 0.56% hits; AID 540364;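 active = activation above the average of all compounds screened plus 3 SD, cutoff fixed separately per campaign, cut at about 7.5% in these data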;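 also: 0% = DMSO wells and 100% = 10 µM SAHA wells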
# Gli-Sufu antag = blocks Gli-Sufu signaling in a luciferase reporter; Sufu-KO-LIGHT fibroblasts, Gli luciferase reporter luminescence; inhibition, % at 5 µM; 340,000 compounds, 0.74% hits;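 active = inhibition above about 55%, limit read from the data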;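 also: 0% = DMSO-treated cells and 100% = wells with medium but no cells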
# GalR3 antag = human GalR3 antagonism. O60755. HEK293 GalR3-CNG cAMP membrane potential fluorescence; galR3 body fused to GalR1 C-terminus. inhibition, % at 3 µM. 360,000 compounds, 0.44% hits. AID 651719;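 active = inhibition above the screen-wide average plus 3 SD, cut at about 13% in these data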;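 also: forskolin and galanin both at EC90 stimulate the cells; cAMP rise reported by CNG channel membrane potential dye signal; 0% = forskolin plus galanin with DMSO and 100% = forskolin alone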
# Target sequence (O60755 1-299 limits assumed): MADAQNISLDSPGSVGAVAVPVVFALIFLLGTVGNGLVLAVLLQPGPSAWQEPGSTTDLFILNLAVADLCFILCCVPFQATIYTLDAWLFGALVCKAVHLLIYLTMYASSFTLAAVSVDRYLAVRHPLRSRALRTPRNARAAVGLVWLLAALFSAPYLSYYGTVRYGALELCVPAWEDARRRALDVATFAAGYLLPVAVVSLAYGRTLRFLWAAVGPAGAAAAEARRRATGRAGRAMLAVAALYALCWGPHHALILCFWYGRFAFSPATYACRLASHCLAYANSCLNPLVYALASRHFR
# SMARCA2 act = SMARCA2 function activation, primary screen; MG213 cells, MMTV-luciferase reporter, dexamethasone, overnight; activation, % at 9.1 µM; 370,000 compounds, 1% hits; AID 652017; in the data active = activation above about 7.8%;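 also: 0% = vehicle wells and 100% = reference activator wells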
# GAA30 FXN cntr = GAA30 FXN promoter activation counter-screen. shares compounds with FXN GAA850 act. HEK293 lucGAA30 FXN promoter luciferase, 24 h; DMSO = 0%, 5 µM ipriflavone = 100%. activation, % at 6 µM. 1,900 compounds, 66% hits. AID 588350;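 active = mean activation above the mean of solvent-only control wells plus 3 SD, cut at about 22% in these data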;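 also: counterscreen of GAA850 promoter hits where activity marks nonselective or luminescence artifacts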
# FXN GAA850 conf = GAA850 FXN promoter activation confirmation; HEK293 lucGAA850 FXN promoter luciferase reporter, 24 h; 100% = activation by SAHA; shares compounds with FXN GAA850 act; 1,900 compounds, 86% hits; activation, % at 6 µM;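 active = mean activation above a set limit taken from the primary screen, cut at about 8% in these data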;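 also: 0% = DMSO wells and 100% = 10 µM SAHA wells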
# * hit, by the source's call; nt = no result shown. Rows were chosen to be rich in hits. Some 3.4% of all compounds tested hit in one or more screens of this group.
SMILES,COUP-TFII inh,Cardio protect,FXN GAA850 act,Gli-Sufu antag,GalR3 antag,SMARCA2 act,GAA30 FXN cntr,FXN GAA850 conf
Cc1ccc(C)c(NC(=O)CCC(=O)NNS(=O)(=O)c2ccc(Cl)cc2)c1,-5,11,0,nt,4,-1,nt,nt
CCCCC#CC(CC)NCc1ccc(OC)cc1OC (stereo not drawn),-14,nt,nt,nt,nt,nt,nt,nt
Cc1nn(Cc2cccc(F)c2)c(C)c1NC(=O)c1ccc(COc2ccccc2Cl)cc1,13,-1,-2,30,-11,-9,nt,nt
COCC1CCN(C(=O)c2cc(COc3ccc(F)cc3Cl)on2)C1 (stereo not drawn),-12,0,-1,nt,-1,-3,nt,nt
O=C(c1ccc(-c2ccc(Cl)cc2Cl)o1)N1CCOCC1,-38,-9,9.1*,-38,0,1,114*,46*
Cn1/c(=N/N=C/c2ccccn2)sc2ccccc21,-50,-8,10*,-62,-2,7,114*,35*
Cc1ccc(S(=O)(=O)NCc2ccc(N3CCN(C(=O)OC(C)(C)C)CC3)cc2)cc1,-7,-14,1,42,-2,1,nt,nt
CS(=O)(=O)c1ccc(C(=O)NCCN2C(=O)S/C(=C\c3cccnc3)C2=O)cc1[N+](=O)[O-],-75,-17,14*,-1,-3,0,148*,44*
O=c1[nH]nc(CNc2ccc(OC(F)(F)F)cc2)c2ccccc12,15,38,9.0*,3,8,1,40*,20*
CCOC(=O)NC(=O)CSc1nc(C)cc(C)c1C#N,-48,-24,8.2*,-74,-4,3,103*,30*
CC1=CC(=C(C#N)c2nc3ccccc3s2)C=C(C)N1CC1CCCO1 (stereo not drawn),-5,8,7.8*,6,-4,-3,39*,32*
Cc1ccsc1C(=O)N/N=C/c1ccc2c(c1)OCO2,-34,-2,8.8*,-80,-3,3,104*,29*
O=C(CSC1=NCCN1)Nc1cccc(C(F)(F)F)c1,5,-12,9.6*,-5,10,-1,25*,21*
Cc1cc2c(c(=O)o1)[C@@]1(C(=O)N(C)c3ccccc31)C1=C(CCCC1=O)O2,-12,nt,nt,nt,-5,-1,nt,nt
Cc1cc(=O)[nH]c(N/N=C/c2c(C)nn(-c3ccccc3)c2Cl)n1,-9,37,-3,15,4,-3,nt,nt
CC(=O)Nc1cccc(-c2nnc(-c3ccccc3)o2)c1,-28,5,4,-58,-2,4,nt,nt
CN=c1scc(-c2ccco2)n1/N=C/c1ccc(O)c(O)c1,-22,-9,16*,28,0,4,44*,23*
Cn1c(=O)c2cc(S(=O)(=O)N3CCN(c4ccccc4Cl)CC3)ccc2n(C)c1=O,0,nt,nt,nt,nt,-5,nt,nt
COc1cc2c(cc1OC)/C(=C/C(=O)c1ccccc1)NCC2,12,1,8.5*,5,-5,7,29*,15*
CCN(CC)S(=O)(=O)c1cc(NC(=O)CSCc2c(C)noc2C)ccc1C,21,0,8.4*,6,1,-5,10,8.2*
CC[C@@]12C(=O)N(c3cccc(F)c3)C(=O)N1[C@H](c1ccc(Cl)cc1)[C@@H]1C(=O)N(C3CCCCC3)C(=O)[C@@H]12,-9,-5,9.0*,1,-2,-1,23*,15*
O=C(OCc1cn(Cc2cc(F)cc(F)c2)nn1)N1CCOCC1,-7,nt,nt,nt,nt,-6,nt,nt
O=c1sc(N2CCN(c3ccccc3F)CC2)nc2ccsc12,-15,-12,7.9*,-64,nt,2,106*,40*
CCOC(=O)N1CCN(C(=O)C[C@H]2C[C@@]3(C(=O)OC)C(=C[C@H](COCc4ccccc4)O[C@@H]3C)N(Cc3ccccc3)C2=O)CC1,2,nt,nt,nt,nt,-2,nt,nt
CC(C)(C)n1nnnc1C(c1ccc(F)cc1)N(Cc1ccc(F)cc1)Cc1ccco1 (stereo not drawn),-8,-16,15*,18,-4,-1,17,15*
SMILES,COUP-TFII inh,Cardio protect,FXN GAA850 act,Gli-Sufu antag,GalR3 antag,SMARCA2 act,GAA30 FXN cntr,FXN GAA850 conf
CCCn1c(=O)[nH]c(=O)c2c(C(F)(F)F)cc(-c3ccc(C)cc3)nc21,-5,-15,1,20,-5,-1,nt,nt
CS(=O)(=O)c1ccc(C(=O)OCC(=O)Nc2cccnc2Cl)cc1[N+](=O)[O-],nt,-12,8.0*,8,nt,nt,31*,20*
Cc1ccc(NC(=S)N/N=C/c2c(C)[nH]c3ccccc23)cc1,2,-15,7.9*,3,-9,-1,31*,21*
OC[C@H]1O[C@@H](n2cnc3c(NCc4ccco4)ncnc32)[C@H](O)[C@@H]1O,-2,-3,-5,11,-6,0,nt,nt
CC(Oc1cc2oc(=O)cc(-c3ccccc3)c2cc1Cl)C(=O)NCC1CCC(C(=O)O)CC1 (stereo not drawn),3,1,11*,0,-9,0,20,8.8*
Cc1c(C(O)(c2ccccc2)c2ccccc2)[n+]2ccccc2n1C,-40,nt,nt,nt,nt,nt,nt,nt
O=C(/C=C/NNC(=O)c1ccc(Cl)cc1)c1ccccc1,-20,30,2,2,-1,0,nt,nt
CN1/C(=C/C(=O)COC(=O)CN2C(=O)C3CC=CCC3C2=O)C(C)(C)c2ccccc21 (stereo not drawn),14,-14,0,10,-7,-4,nt,nt
O=C(NNC(=S)Nc1ccccc1)c1cc(-c2cccnc2)nc2ccccc12,1,8,1,-1,-5,1,nt,nt
Nc1cc2c(cc1Br)-c1ccccc1C2=NO,0,-12,5,-41,-7,1,nt,nt
CC1CN(c2cc(=O)n(-c3ccccc3)c(=O)[nH]2)CC(C)O1 (stereo not drawn),-3,10,8.1*,7,nt,-2,17,6
C/C(=N\Nc1nc2ccccc2[nH]1)c1ccc(C)o1,-15,-7,8.4*,-32,-12,3,121*,36*
O=C(CSCC(=O)Nc1cccc2ccccc12)Nc1cccc2ccccc12,10,0,14*,-6,-7,-3,23*,5
COC(=O)C1CN(Cc2ccc(F)cc2)CCS(=O)(=O)N1Cc1cn(CCOC(C)=O)nn1 (stereo not drawn),2,nt,nt,nt,nt,1,nt,nt
COc1cc(/C=N/NC(=O)c2cccs2)ccc1OCc1ccccc1,-49,24,4,-11,-2,-2,nt,nt
Cc1ccc(-n2c(C)nn(CCOc3ccccc3)c2=O)cc1,-21,2,9.3*,-39,-1,5,98*,27*
COc1cc2ccccc2cc1C(=O)Nc1cc(C)ccn1,-25,12,8.4*,-53,-1,5,123*,39*

# Source: PubChem BioAssay (several laboratories)
